Results reported in PubChem BioAssay AID1434 (Sanford-Burnham Center for Chemical Genomics, 2008).
Screen size: about 220,000 compounds; about 1,600 (0.73%) were called active. The sample holds actives, similar compounds and a random draw of the others, so the mix is not that of the screen.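 Rule for the calls: active = mean inhibition across duplicate retests at 20 µM reaching about 50% (limit read from the data); inactive = the rest, inconclusive results apart.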

Biological target: Runt-related transcription factor 1 (Homo sapiens) + Core-binding factor subunit beta (Homo sapiens) (UniProt Q01196+Q13951)
Sequence (Q01196 whole entry, looked up, the tested form may be a part): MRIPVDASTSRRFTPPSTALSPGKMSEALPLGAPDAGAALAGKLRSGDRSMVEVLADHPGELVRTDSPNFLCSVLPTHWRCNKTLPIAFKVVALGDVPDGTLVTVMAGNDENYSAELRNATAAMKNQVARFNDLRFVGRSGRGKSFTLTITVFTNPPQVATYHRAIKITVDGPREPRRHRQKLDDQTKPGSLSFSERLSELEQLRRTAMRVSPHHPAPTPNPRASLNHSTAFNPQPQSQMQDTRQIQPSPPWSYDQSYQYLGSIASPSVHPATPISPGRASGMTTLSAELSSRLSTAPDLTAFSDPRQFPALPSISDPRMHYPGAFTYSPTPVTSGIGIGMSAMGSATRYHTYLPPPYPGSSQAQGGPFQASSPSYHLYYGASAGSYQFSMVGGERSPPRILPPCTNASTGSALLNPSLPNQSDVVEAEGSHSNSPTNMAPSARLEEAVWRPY
Sequence (Q13951 whole entry, looked up, the tested form may be a part): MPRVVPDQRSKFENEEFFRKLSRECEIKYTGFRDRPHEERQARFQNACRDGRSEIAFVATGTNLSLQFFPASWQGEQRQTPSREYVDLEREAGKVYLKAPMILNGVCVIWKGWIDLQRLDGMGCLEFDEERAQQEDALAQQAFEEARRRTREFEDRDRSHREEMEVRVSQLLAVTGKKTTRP
Experiment: disruptors of Runt domain/CBFb-SMMHC interaction – biochemical, FRET, Cerulean-Runt, Venus-CBFb-SMMHC, uHTS, primary screen (AID 1434);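 note: 0% = DMSO wells and 100% = wells with excess untagged CBFb-SMMHC; inhibitors lower the FRET ratio by blocking Runt binding to CBFb-SMMHC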
Settings: Cerulean-Runt/Venus-CBFb-SMMHC FRET ratio 530/480, 1 h, at 20 µM, stronger effect = higher value

With `NC(=O)COc1ccc2c3c(c(=O)oc2c1)CCCCC3` the inhibition was -10.6% (inactive).

For `Cc1nc(C(=O)NCc2ccccc2)sc1C1(C)CC(c2cccnc2)=NO1` (stereo not drawn), the inhibition was 0.2% (inactive).

`Cc1cccc(-n2ncc(C#N)c2-n2cccc2)c1` was tested, and the inhibition was -1.3% (inactive).

In the case of `CCCCN1C(=O)/C(=C/C=C2/C=Cc3ccccc3N2CC)SC1=S`, the inhibition is reported as -1.7% (inactive).

In the case of `CCCCN(CCCC)CC(O)Cn1c2ccccc2c(=O)c2ccccc21` (stereo not drawn), the inhibition is reported as 81% (active) and the inhibition (retest duplicate average) is reported as 70.6%.

In the case of `O=C(CCc1ccccc1)NNc1ccc(F)cc1`, the inhibition is reported as -0.8% (inactive).

`COC(=O)COc1ccc2oc(=O)cc(C)c2c1` was tested, and the inhibition was 0.6% (inactive).

In the case of `COc1ccc2oc(=O)c(C(=O)N3CCCC3)cc2c1`, the inhibition is reported as 3.9% (inactive).

`COc1ccc(N2CCN(C(=O)CSc3nc4cc(OC)c(OC)cc4cc3C#N)CC2)cc1` was tested, and the inhibition was 9.4% (inactive).

`COC(=O)Cc1c(C)c2ccc(OCC(=O)NCc3ccc4c(c3)OCO4)cc2oc1=O` was tested, and the inhibition was -5.4% (inactive).

With `Cc1ccc(Cn2c(C)nc3c(c2=O)c2nc4ccccc4nc2n3Cc2ccco2)cc1` the inhibition was 46.8% (inactive).

With `CNc1[nH]ncc1[N+](=O)[O-]` the inhibition was 7.1% (inactive).

`Oc1ccc(Br)cc1C=Nc1ccc2[nH]ncc2c1` was tested, and the inhibition was 75.6% (active) and the inhibition (retest duplicate average) was 86.7%.

`Cn1c(CO)cnc1SCc1ccccc1` was tested, and the inhibition was 3.5% (inactive).

In the case of `O=C(O)CCCCCCCCCC[n+]1ccccc1`, the inhibition is reported as -2.3% (inactive).

In the case of `COc1ccc(CNC(=O)c2cc3c(=O)n4ccccc4nc3n(CC3CCCO3)c2=N)cc1` (stereo not drawn), the inhibition is reported as 92.1% (active) and the inhibition (retest duplicate average) is reported as 159%.

With `N#CCc1ccc(OC(=O)c2cccnc2)cc1` the inhibition was 3% (inactive).

In the case of `Cn1nnc(NC(=S)NC(=O)c2ccccc2)n1`, the inhibition is reported as -0.2% (inactive).

In the case of `CNC(=O)c1cccc2nc3ccccc3nc12`, the inhibition is reported as 9% (inactive).

`c1ccc(-n2cccc2)c(N2CCCCC2)c1` was tested, and the inhibition was -0.7% (inactive).

For `CC(=O)c1c(C)[nH]c(C(=O)OCC(=O)Nc2cc(S(=O)(=O)N3CCCCC3)ccc2C)c1C`, the inhibition was -9.5% (inactive).

With `c1ccc2cc3c(NCCN4CCOCC4)ccnc3cc2c1` the inhibition was 78.2% (active) and the inhibition (retest duplicate average) was 71.5%.

In the case of `CCCc1cc(=O)[nH]c(SCc2cc(=O)oc3c(C)c(C)ccc23)n1`, the inhibition is reported as 1.9% (inactive).

With `COCc1ccc(C(=O)N2CCc3c([nH]c4ccccc34)C2c2ccccn2)s1` (stereo not drawn) the inhibition was 2.3% (inactive).

For `C=CCCN(Cc1ccccc1)S(=O)(=O)c1ccccc1Br`, the inhibition was -2.3% (inactive).

`COCCCn1c2nc3ccccc3nc2c2c(=O)n(Cc3ccc(Cl)cc3)c(C)nc21` was tested, and the inhibition was 7.3% (inactive).

In the case of `Cc1cc(C)c2nc(N3CCCC3)c(C#N)cc2c1`, the inhibition is reported as 65% (active) and the inhibition (retest duplicate average) is reported as 86.1%.

For `CS(=O)(=O)N(CC(O)Cn1c2ccccc2c2ccccc21)c1cccc2ccccc12` (stereo not drawn), the inhibition was 1.2% (inactive).

`Cc1cc(Cl)ccc1NNC(=O)c1snnc1C` was tested, and the inhibition was -2.5% (inactive).

For `O=[N+]([O-])c1ccc(N2CCNCC2)cc1NCc1cccnc1`, the inhibition was -3.2% (inactive).

`COc1cccc(C(=O)Nc2ccc(N3CCCC3)cc2)c1` was tested, and the inhibition was 5.7% (inactive).

With `COc1ccccc1-c1c(C#N)c(N)nc2c1CCC2` the inhibition was 61.7% (active) and the inhibition (retest duplicate average) was 60.2%.

With `COc1ccc(OCCCn2cccc2/C=C2/C(=N)N3OC(C)=CC3=NC2=O)cc1` the inhibition was 0.8% (inactive).

For `COc1ccc(/C=N/NC(=O)c2cccc(C(F)(F)F)c2)cc1`, the inhibition was 1.4% (inactive).

With `COc1ccc(C2/C=C\CN(S(=O)(=O)c3cccs3)CC(=O)N2Cc2ccc(F)cc2)cc1` (stereo not drawn) the inhibition was 2.2% (inactive).

`CC(C)(C)OC(=O)c1c(N)n(CCCN2CCCC2=O)c2nc3ccccc3nc12` was tested, and the inhibition was 124% (active) and the inhibition (retest duplicate average) was 142%.

`COc1cccc2sc(Nc3nc(C)c(C(C)=O)s3)nc12` was tested, and the inhibition was 82.4% (active) and the inhibition (retest duplicate average) was 96.3%.

With `COc1ccc(CCNC(=O)CCn2c(=O)c3ccccc3n(CC(=O)NCC3CCCO3)c2=O)cc1OC` (stereo not drawn) the inhibition was -0.3% (inactive).

In the case of `CCc1ccc(C2C(C#N)=C(N)N(N(C)C)C3=C2C(=O)CCC3)s1` (stereo not drawn), the inhibition is reported as -11.9% (inactive).

`Nc1nc(Nc2ccccc2)nc(NCCO)c1[N+](=O)[O-]` was tested, and the inhibition was 0.8% (inactive).

For `COCc1cc(=O)oc2cc(NS(=O)(=O)c3ccc(C)cc3)ccc12`, the inhibition was 80.2% (active) and the inhibition (retest duplicate average) was 71.8%.

In the case of `CCOC(=O)C(=CNNc1ccsc1C(=O)OC)C(=O)OCC`, the inhibition is reported as -1.9% (inactive).

With `Cc1cc(NC(C)C)n2c(nc3ccccc32)c1C#N` the inhibition was 31% (inactive).

With `CCN1C(=O)/C(=C\N2CCN(c3ccccc3)CC2)SC1=S` the inhibition was -1.5% (inactive).

`COc1ccc2cc1Oc1ccc(cc1)C[C@H]1c3cc(c(OC)cc3CCN1C)Oc1c(O)c(OC)cc3c1[C@H](C2)N(C)CC3` was tested, and the inhibition was -0.6% (inactive).

With `Cc1cc(C)cc(NC(=O)NC2CCN(CC(=O)Nc3cccc(Cl)c3C)CC2)c1` the inhibition was 0.9% (inactive).

For `CCC(C)NC(=O)c1c(N)n(/N=C/c2cccs2)c2nc3ccccc3nc12` (stereo not drawn), the inhibition was -0.5% (inactive).

With `CCO[C@H]1OC(C(=O)NCc2ccccc2)=C[C@@H](c2coc3ccccc3c2=O)[C@@H]1CCCO` the inhibition was -0.8% (inactive).

For `N=c1oc2ccccc2cc1C(=O)N/N=C/c1ccccc1`, the inhibition was -6.4% (inactive).
